In the library only some 2.4% were active in any assay of this set; here they are far more common.
D2 ag-1: D2 dopamine receptor (human) agonism; HEK293 T-REx D2 cells, calcium flux agonist mode; activation, % at 2 µM; actives 0.53% (n = 340,000); P14416;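 active = activation over 3 SD above normal in the single-dose calcium agonist read, cut at about 30% in these data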
Target sequence (P14416 whole entry, looked up): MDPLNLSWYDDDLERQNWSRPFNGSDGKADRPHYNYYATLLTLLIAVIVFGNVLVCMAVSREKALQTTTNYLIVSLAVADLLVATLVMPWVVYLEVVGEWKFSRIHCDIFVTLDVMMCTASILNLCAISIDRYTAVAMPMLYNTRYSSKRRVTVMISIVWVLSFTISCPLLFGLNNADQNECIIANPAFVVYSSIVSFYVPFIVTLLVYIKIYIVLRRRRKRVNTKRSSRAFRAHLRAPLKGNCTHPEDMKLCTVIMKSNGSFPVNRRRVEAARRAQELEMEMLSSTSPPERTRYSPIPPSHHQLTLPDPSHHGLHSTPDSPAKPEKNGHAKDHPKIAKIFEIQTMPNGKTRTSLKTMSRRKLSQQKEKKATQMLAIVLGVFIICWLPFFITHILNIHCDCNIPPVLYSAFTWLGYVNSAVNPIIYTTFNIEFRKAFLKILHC
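Tetracycline-induced HEK293 Trex cells with D2 receptor force-coupled to calcium signaling, plated overnight at 30 C and loaded with no-wash calcium dye. Calcium flux read kinetically for 180 s after compound addition; responses flag agonists.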
D2 ag-2: human D2 receptor agonism in beta-arrestin assay. AID 624465. activation, % (no concentration beside the values). DiscoveRx PathHunter D2 beta-arrestin, luminescence, 90 min; 100% = 57 uM dopamine signal. actives 0.084% (n = 360,000); in the data active = activation above about 40%; inconclusive = between about 15% and that limit
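Agonist mode: compounds alone added to overnight-plated D2 PathHunter cells for 90 min at 37 C, with 57 uM final dopamine (EC100) defining full response. Beta-arrestin recruitment detected by chemiluminescent reagent, read after 1 h at ambient temperature.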
D2 PAM-1: human D2 receptor positive allosteric modulation; P14416; DiscoveRx D2 beta-arrestin cells, luminescence, 90 min; 100% = 57 uM dopamine signal; potentiation, % (concentration not given with the values); actives 0.23% (n = 360,000); in the data active = potentiation above about 50%; inconclusive = mostly about 30% to 49%
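D2 cells co-treated with compound plus 50 nM dopamine (EC20) for 90 min at 37 deg C to detect potentiation. Beta-arrestin recruitment was read as enzyme-fragment luminescence after 1 h at ambient temperature. Full response was set by 57 uM dopamine.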
D2 PAM-2: positively modulates the human D2 dopamine receptor allosterically | P14416 | HEK293 T-REx D2, calcium flux, EC20 dopamine potentiation | potentiation, % at 10 µM | actives 0.34% (n = 340,000);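 active = potentiation over 3 SD above the plate norm, cut at about 30% in these data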
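Tetracycline-induced HEK293 T-REx cells force-coupled to calcium signalling expressed D2; compounds were pin-added after a 10 s baseline, read kinetically 180 s, then an EC20 dopamine challenge followed with a further 180 s calcium read.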
D2 antag: D2 dopamine receptor (human) antagonism | HEK293 TREx D2 cells, calcium flux, dopamine EC80 | inhibition, % at 10 µM | actives 2% (n = 340,000) | AID 485344; in the data active = inhibition above about 30%; inactive = below that, where a call was filed
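Measurement of antagonist activity uses fluorescent calcium dye in inducible HEK293 T-REx D2 cells: 10 s baseline, compound addition with 180 s read, EC80 dopamine addition with a further 180 s read.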
Each line names hits and unclear results; the compound was inactive in the other large screens; ! = a repeat was not active.

O=C(CSc1nc2cc(C(=O)NC3CCCC3)ccc2c(=O)n1CC1CCCO1)c1cccc(Cl)c1 (stereo unspecified)	none (no result: D2 ag-2, D2 PAM-1, D2 antag)
Cc1ccc(CN2CCN(/N=C/c3cccn3C)CC2)c(C)c1	D2 antag 51
Oc1ccc(Cl)cc1CNCc1ccc(F)cc1	none
CC(=O)N1CCN(C(c2ccccc2)c2ccccc2)CC1	none (no result: D2 ag-1, D2 PAM-2, D2 antag)
O=C(Nc1ccccc1C(=O)O)c1cccc(NC(=O)c2ccco2)c1	none (no result: D2 ag-1, D2 PAM-2, D2 antag)
Cn1c2ccc(F)cc2c2ncn(CCN3CCOCC3)c(=O)c21	none
CN1CCN(CCCN2c3ccccc3Sc3ccc(C(F)(F)F)cc32)CC1	D2 antag 79.1
Clc1ccc(OCCN2CCCCC2)cc1Cl	D2 antag 102.9
CC(C)COc1ccccc1C(=O)NC(CO)C(=O)O (stereo unspecified)	D2 antag 43
Cc1cc(C)nc(Sc2c(C)n[nH]c2C)n1	D2 antag 32
O=c1c2ccccc2nc2n1CC/C2=C/N1CCN(c2cccc(C(F)(F)F)c2)CC1	D2 antag 48.3
COc1cccc(NC(=O)C(=O)NCC(c2cccnc2)N2CCN(c3ccccc3)CC2)c1 (stereo unspecified)	none (no result: D2 ag-2, D2 PAM-1, D2 antag)
COC(=O)CN1C(=O)COc2ccc(Cl)cc21	none
Cc1c(C(=O)Nc2ccc3c(c2)OCO3)sc2nc(-c3ccccc3)cn12	D2 antag 66.7 (no result: D2 PAM-2)
S=c1[nH]nc(C2CCCCC2)n1/N=C/c1ccc(Br)cc1	D2 antag 36
Cc1nn(C)c2ncc(C(=O)c3ccccc3O)cc12	D2 antag 48
Cc1nc(-c2ccc(C)c(S(=O)(=O)N3CCC(C(=O)NCc4ccc(F)cc4)CC3)c2)no1	none (no result: D2 ag-2, D2 PAM-1, D2 antag)
C=CCn1c(SCn2nnc3ccccc3c2=O)nnc1-c1ccc(F)cc1	none
Cn1nc(C(=O)OCC(=O)N2CCc3ccccc32)c2ccccc2c1=O	D2 PAM-2 31.5
CCOC(=O)c1ccc(CN(Cc2ccc(F)cc2)S(=O)(=O)c2cc(C(=O)Nc3cccc(C(F)(F)F)c3)ccc2F)cc1	none (no result: D2 ag-2, D2 PAM-1, D2 antag)
Cc1cccc(-n2c3nc(=O)[nH]c(=O)c-3cc3ccc(Cl)cc32)c1C	none (no result: D2 ag-2, D2 PAM-1, D2 antag)
O=C(Nc1cccc(-n2cnnn2)c1)c1ccc(C(F)(F)F)cc1	D2 antag 57
CCOC(=O)c1nccnc1C(=O)Nc1ccc(C(F)(F)F)cc1	none
CCN(CC)S(=O)(=O)c1ccc(NC=C(C#N)C#N)cc1	D2 antag 74
CC(C)Oc1ccc(C2c3c(oc4ccccc4c3=O)C(=O)N2CCCN2CCOCC2)cc1 (stereo unspecified)	none
COc1ccc(Cl)c(N2CCN(CCCNC(=O)Nc3ccc(C)cc3)CC2)c1	D2 antag 35.6
CC(=O)c1cccc(S(=O)(=O)N2CCC(C(=O)OC3CCOC3=O)CC2)c1 (stereo unspecified)	D2 antag 43
CCOC(=O)CNC(=O)c1cn(CC(C)C)c(=O)c2cc(OC)c(OC)cc12	D2 antag 31.2
N=c1sccn1CC(=O)NCCc1ccc(Cl)cc1Cl	D2 antag 39.0
O=C(CCn1c(=O)c2cccn2c2ccc(F)cc21)NCCc1ccccc1Cl	none (no result: D2 ag-2, D2 PAM-1, D2 antag)
C=CCNC(=S)NCc1ccccc1	none
O=C(NCCSCc1ccc(Cl)cc1)C1CCN(S(=O)(=O)Cc2ccccc2)CC1	none (no result: D2 ag-1, D2 ag-2, D2 PAM-1, D2 antag)
COC(=O)c1ccc(NC(=S)NCCC2=CCCCC2)cc1	D2 antag 54.8
C=CCc1ccc(OCC(O)CN2CCC(Cc3ccccc3)CC2)c(OC)c1 (stereo unspecified)	D2 antag 41
Cc1nc2ccn(Cc3cccnc3)c(=O)c2cc1C(=O)N1CCN(c2ccc(F)cc2)CC1	none (no result: D2 ag-2, D2 PAM-1, D2 antag)
CCOC(=O)C1(Cc2ccccc2C)CCCN(C(=O)c2cc(C3CC3)[nH]n2)C1 (stereo unspecified)	D2 antag 32
O=C(C1COc2ccccc2O1)N1CCN(c2ccc(C(F)(F)F)cn2)CC1 (stereo unspecified)	none (no result: D2 ag-1, D2 PAM-2, D2 antag)
COc1cc2c(cc1OC)C(c1cc3ccc(C)cc3[nH]c1=O)N(C(=O)c1ccco1)CC2 (stereo unspecified)	none
Cc1cccc(N2CCN(C(=O)c3cc4c(=O)[nH]c5ccc(C)cc5c4s3)CC2C)c1 (stereo unspecified)	none (no result: D2 ag-1, D2 ag-2, D2 PAM-1, D2 antag)

High-throughput results deposited in PubChem BioAssay by National Center for Advancing Translational Sciences (NCATS).
